In PubChem BioAssay AID686978 (National Center for Advancing Translational Sciences (NCATS), 2013) one finds Potency data, which are given here for 98 molecules.

The structures appear in SMILES notation. Values joined by “and” are separate entries in the source; they are usually repeats but may differ in a detail not shown here. Equal entries are not always repeated. Out of some 420,000 compounds screened, about 64,000 (15%) were called active. Inconclusive results (about 27%) are left out. The call rests on the fitted dose curve; in most records, active means well fitted inhibition curve with a large enough effect; inconclusive means small, poorly fitted or top-dose-only effect; inactive means flat fitted curve, though single readings scatter. A selection follows. A call without a number means that no potency is given here.
Potency means the concentration at half of the fitted maximal effect.

The experiment is described as follows: qHTS for Inhibitors of human tyrosyl-DNA phosphodiesterase 1 (TDP1): qHTS in cells in absence of CPT. Further: nearly all actives have a fitted effect of over 55% in size. Particulars: DT40 Tdp1-/- hTDP1 cells, no CPT, ATP luminescence, 48 h; activity change, negative = growth inhibition: at 46.2 µM (top of the series). Put shortly: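 Stably hTDP1-transfected Tdp1-null chicken DT40 cells were treated with library compounds minus camptothecin and grown for at least 48 hr at 37 °C, after which cellular ATP was quantified by luminescence.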
(Quantitative high-throughput screening tests each substance at several concentrations.)
On to `Cc1cc(C)n(CC(C)NCc2c(C(=O)N3CCOCC3)nc3c(C)cccn23)n1` (stereo not drawn), for which the Potency entry was “inactive”.
For `Cc1ccc(Cl)cc1N(C)C(=O)C1CCCN(c2ncnc3onc(-c4ccc(F)cc4)c23)C1` (stereo not drawn) the value was 4.11 µM (active); for `Cc1cc(C)cc(NC(=S)NCCCN2CCOCC2)c1`, “inactive”; for `CCCc1cc(=O)oc2c(C)c(O)c(CN3CCCCC3)cc12`, “inactive”.
For `O=C(NCCCO)C(=O)Nc1c2c(nn1-c1ccccc1)CSC2` the value was “inactive”; for `O=C(Cc1ccccc1)Nc1ccc(C(=O)Nc2ccccc2C(=O)O)cc1`, “inactive”; for `O=S(=O)(c1cccc(-c2nnc(SC(F)F)n2-c2ccccc2)c1)N1CCCCC1`, 16.4 µM (active).
For `CC1CC(=O)N(CC(=O)Nc2cccc(Cl)c2)c2ccccc2S1(=O)=O` (stereo not drawn), the Potency entry is “inactive”.
In the case of `COc1ccc(S(=O)(=O)N2CCN(C(=O)NC3CCCCC3)CC2)cc1`, the Potency entry is “inactive”.
For `CCOc1ccc(N2C(=O)CC(N(O)c3ccccc3)C2=O)cc1` (stereo not drawn) the value was “inactive”; for `COc1ccc(C(=O)NC(=S)Nc2ccc(Cl)cn2)cc1OC`, “inactive”; for `Cc1nc2ccc(C(=O)N3CCN(c4ccccc4)CC3)cc2s1`, “inactive”.
For `C=C(C)C1CC=C(C)/C(=N/NC(=O)CCCNc2cccc(C)c2)C1` (stereo not drawn), the Potency result is “inactive”.
For `Cc1ccc(C(=O)NNc2ncnc3ccccc23)cc1` the value was “inactive”; for `CCN(CC)Cc1nc2sc(C)c(C)c2c(=O)[nH]1`, “inactive”; for `CC(C)Oc1ccc(CN2CCC(n3nccc3NC(=O)c3cccnc3)CC2)cc1`, “inactive”.
`Cc1cccn2cc(-c3cccc(S(=O)(=O)N4CCCCC4)c3)nc12`: the Potency entry was “inactive”.
For `O=C(COc1cccc(F)c1)Oc1ccc(C(=O)c2ccccc2)cc1` the value was “inactive”.
For `Cc1ccc(O)c(NC(=O)c2cc(-c3ccco3)on2)c1` the value was “inactive”; for `Cc1cccc(-n2c(O)c(C=Nc3ccccc3N)c(=O)[nH]c2=O)c1`, “inactive”.
`O=C1CC(Cc2ccccc2)C(=O)N1c1ccc(Cl)cn1` (stereo not drawn): the Potency entry is “inactive”.
`O=C(CCN1CCCCC1)N=Nc1c(O)[nH]c2ccccc12`: the Potency is 23.1 µM (active).
Turning to `CCn1nc(C(=O)NNC(=O)C2CSC3(C)CCC(=O)N23)c2ccccc2c1=O` (stereo not drawn), the Potency entry was “inactive”.
Then `CCn1cc(C(=O)N2CCN(c3cc(C)ccc3C)CC2)c(=O)c2cc(S(=O)(=O)N(C)C3CCCCC3)ccc21`, with 18.4 µM (active); and `COc1cc(NS(=O)(=O)c2ccc3ccccc3c2)c2ncccc2c1`, with 7.31 µM (active); and `CCN(CC)c1ccc2cc(C(=O)O)c(=O)oc2c1`, with “inactive”.
Then `c1ccc2c(c1)OCCOCCOCCO2`, with “inactive”; and `Cn1c(=S)sc2ccc3ccccc3c21`, with “inactive”.
Then `CN(C)C(CNC(=O)CCCOc1ccccc1)c1ccco1` (stereo not drawn), with “inactive”; and `CN(C(=O)CSc1nnc(-c2ccc(C(C)(C)C)cc2)n1C)C1CCS(=O)(=O)C1` (stereo not drawn), with “inactive”.
As to `Cc1cc(/C=N/n2cnnc2)c(C)n1-c1cccc(C(=O)O)c1`, the Potency entry was “inactive”.
Consider `CC(C)NC(=O)c1nn(-c2ccccc2F)nc1CO`, for which the Potency result is “inactive”.
Turning to `O=C(CCNC(=O)c1ccc(Cl)cc1)NC1CCCc2ccccc21` (stereo not drawn), the Potency entry was “inactive”.
For `O=C(NNS(=O)(=O)c1ccc(F)cc1)C1CCCCC1` the value was “inactive”; for `Cc1ccc(S(=O)(=O)N(CC(O)CN2C(=O)NC(C)(C)C2=O)c2cccc([N+](=O)[O-])c2)cc1` (stereo not drawn), “inactive”.
For `CCc1nc2c(OCc3ccc(Cl)cc3Cl)cccn2c1N(C)C(=O)C(C)C` the value was 8.2 µM (active); for `O=C(NC(=S)Nc1ccccc1C(=O)O)c1ccc(-c2ccc(Br)cc2)o1`, “inactive”; for `CC(C)c1ccc(NC(=O)COC(=O)c2ccc(CN3CCCC3=O)cc2)cc1`, “inactive”.
On to `COc1ccc(CN2CCC(c3nc4ccc(Cl)cc4[nH]3)CC2)cc1`, for which the Potency was 20.6 µM (active).
For `CC(=O)OC(C)C[N+](C)(C)C` (stereo not drawn) the value was “inactive”; for `CC(=O)Nc1ccc(NC(=O)CSc2ncnc3c2cnn3Cc2ccccc2)cc1`, “inactive”.
For `CCCCOC(=O)Nc1nccs1` the value was “inactive”; for `O=C(CCc1ccc(S(=O)(=O)N2CCOCC2)cc1)NN=C1CCCCCCC1`, “inactive”; for `COc1ccc(F)cc1C(=O)COC(=O)c1n[nH]c(=O)c2ccccc12`, “inactive”.
Then `COC(=O)c1sc(C(F)(F)F)c(-c2ccccc2)c1S(=O)(=O)N(C)C`, with “inactive”.
Consider `O=C(NCCCN1CCCC1=O)C(=O)NCC1OCCN1S(=O)(=O)c1ccc(Br)cc1` (stereo not drawn), for which the Potency was 0.411 µM (active).
Then `OCC(O)C1OCOC(C(O)CO)C1O` (stereo not drawn), with “inactive”; and `CCOC(=O)Cn1c(N)c(C(=O)OC)sc1=S`, with “inactive”.
Then `COc1cccc(OCC(O)CN2CCN(CCO)CC2)c1` (stereo not drawn), with “inactive”; and `CC(=O)Oc1ccc2c(c1)C(=O)c1ccccc1C2=O`, with “inactive”; and `CCOC(=O)C1CCN(CCC(=O)Nc2cccc(C)c2)CC1`, with “inactive”.
As for `COc1ccccc1CN1CCCC(N2CCN(c3ccc(F)cc3)CC2)C1` (stereo not drawn), the Potency result was “inactive”.
For `O=C(Oc1ccc(F)cc1)N1CCOCC1` the value was “inactive”.
Then `COc1ccccc1N(CC(=O)Nc1c(C)n(C)n(-c2ccccc2)c1=O)S(=O)(=O)c1ccccc1`, with “inactive”; and `Cc1ccc(S(=O)(=O)N(Cc2cccc([N+](=O)[O-])c2)C(=O)N2CCN(C)CC2)cc1`, with “inactive”; and `O=C(C1=C[C@H](c2coc3ccccc3c2=O)C[C@H](OCc2ccc(CO)cc2)O1)N1CCOCC1`, with “inactive”.
Then `COC(=O)C1=C(C)NC(=S)NC1c1ccc(OCC(=O)N2CC(C)OC(C)C2)c(OC)c1` (stereo not drawn), with “inactive”; and `Clc1ccc(Cn2ncc3c(NCc4cccnc4)ncnc32)cc1`, with 20.6 µM (active).
On to `CCN1CCN(C(=O)N[C@@H](C(=O)N[C@@H]2C(=O)N3[C@@H]2SC(C)(C)[C@H]3C(=O)O)c2ccccc2)C(=O)C1=O`, for which the Potency entry is “inactive”.
Then `Cc1ccc(CCCOC(=O)C[N+]2(C)CCCC2)cc1`, with “inactive”; and `N#Cc1ccc(/C=C2\CCn3c2nc2cc(C(=O)O)ccc2c3=O)cc1`, with “inactive”.
For `CCCS(=O)(=O)N1CCCC(C(=O)NCc2ccco2)C1` (stereo not drawn) the value was “inactive”.
Then `O=S(=O)(c1ccc(Sc2nnc3ccccn23)nc1)N1CCOCC1`, with “inactive”; and `COc1ccc(Cc2cc(-c3ccc(F)cc3)n[nH]c2=O)cc1`, with 13 µM (active).
Turning to `CN(C)CC(C)(C)CNC(=O)c1cc(Br)cc(Br)c1O`, the Potency entry is “inactive”.
As to `O=C(CSc1nc2c(c(=O)[nH]1)CN(Cc1ccc3c(c1)OCO3)CC2)Nc1cc(F)ccc1F`, the Potency result is “inactive”.
For `COc1cccc(CSc2nc3nc(C)cc(C)n3n2)c1` the value was “inactive”; for `COc1ccc(OCCn2ccnc2C)cc1`, “inactive”.
Then `CCOC(=O)c1ccc(NC(=O)Cn2cnc3cc(C)c(C)cc32)cc1`, with 0.517 µM (active); and `C=CCn1c(COc2cccc3cccnc23)nnc1SCC(=O)OC`, with “inactive”; and `CCn1c(SCC(=O)N2CCCC2=O)nc2ccccc21`, with “inactive”.
Then `COc1ccc(CNC(=O)COC(=O)c2sccc2C)cc1OC`, with “inactive”; and `COCCn1nnnc1CN1CCC(NC(=O)Nc2cccc(OC)c2)CC1`, with “inactive”; and `CC(C)CNC(=O)C(=O)NCc1ccccc1`, with “inactive”.
On to `C=CCOC(=O)C1=C[C@@H](c2ccccc2)C[C@@H](OCc2ccc(CO)cc2)O1`, for which the Potency entry is “inactive”.
Turning to `Cc1cc(OCCCN2CCN(Cc3ccccc3)CC2)ccc1[N+](=O)[O-]`, the Potency is 11.6 µM (active).
With `CC(=O)N1CCCc2cc(S(=O)(=O)N3CCCC(C(=O)N4CCN(c5cccc(Cl)c5)CC4)C3)ccc21` (stereo not drawn), the Potency was 2.59 µM (active) and 8.2 µM (active).
Then `N#CC1(NC(=O)COC(=O)CCN=C2NS(=O)(=O)c3ccccc32)CCCCC1`, with “inactive”; and `c1csc(-c2cn3c(n2)SCC3)c1`, with “inactive”.
For `CCOC(=O)c1cc2n(c1C)-c1ccccc1C2=O` the value was “inactive”; for `CC1(C)CC(=O)C(C=NCc2cccnc2)=C(O)C1`, “inactive”; for `Cc1noc(C)c1S(=O)(=O)N(CC(=O)Nc1ccc2c(c1)OCCO2)c1ccc(C(C)C)cc1`, 14.6 µM (active).
As to `CCN(CC)CCNC(=O)C1c2ccccc2C(=O)N(C)C1c1cn(C)c2ccccc12` (stereo not drawn), the Potency entry was “inactive”.
Then `O=C(NCCO)c1cccc(-c2cccc3nccn23)c1`, with “inactive”; and `CN(CCC#N)c1ncnc2scc(-c3ccccc3)c12`, with 14.6 µM (active).
Then `C/C=C/c1ccc(OCC(=O)OCC(=O)Nc2c(C)nn(-c3ccccc3)c2C)c(OC)c1`, with “inactive”.
For `CC(=O)c1ccc(NC(=O)c2ccc3c(Cl)c4c(nc3c2)CCCC4)cc1` the value was 18.4 µM (active); for `C/C(=C/C(=O)N1CCN(C)CC1)C(=O)O`, “inactive”; for `CCc1ccc(NC(=O)Cn2nnc(C(=O)NCc3ccc(OC)cc3)c2N)cc1`, “inactive”.
With `NC(=O)CCN1CCN(S(=O)(=O)/C=C/c2ccccc2)CC1`, the Potency result is “inactive”.
For `Cc1cc(C)c(S(=O)(=O)c2ccc(F)cc2C)c(=O)[nH]1` the value was “inactive”; for `CCOC(=O)C1=C(c2ccccc2)Nc2ncnn2C1c1ccc(Cl)cc1` (stereo not drawn), 18.4 µM (active); for `CSc1n[nH]c(-c2ccco2)n1`, “inactive”.
Regarding `OC(COCCC12CC3CC(CC(C3)C1)C2)CN1CCCCC1` (stereo not drawn), the Potency was 16.4 µM (active).
For `CCn1nccc1C(=O)Nc1ccc(S(=O)(=O)NC23CC4CC(CC(C4)C2)C3)cc1` the value was 16.4 µM (active); for `COc1ccc2nc(N3C(=O)C(O)=C(C(=O)c4ccco4)C3c3ccco3)sc2c1` (stereo not drawn), “inactive”; for `COC(=O)c1sccc1NC(=O)CC1C(=O)NCCN1C(=O)Nc1ccc(F)cc1F` (stereo not drawn), “inactive”.
Regarding `Cc1c(NC(=O)c2cc(-c3ccc(Cl)s3)nc3ccccc23)c(=O)n(-c2ccccc2)n1C`, the Potency is 16.4 µM (active).
